An excerpt weighted towards active compounds, which were near 4.2% of everything screened.
GDH-TPI counter-1: GDH-TPI coupling enzyme inhibitors, primary screen, artefact control for M. tuberculosis FBA inhibitor project, biochemical, absorbance, full deck; 360,000 compounds, 1.2% hits; GDH-TPI coupled enzyme counterscreen, NADH absorbance; inhibition, % at 4.8 µM; AID 588335, 2011; in the data active = inhibition above about 30%;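 also: 0% = DMSO wells and 100% = wells lacking the enzyme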
BJeLR lethal: MLPCN primary cell-based screen for lethality selective to Ras in HRASV12 cells; BJeLR (HRASV12) viability, CellTiter-Glo ATP luminescence, 48 h; inhibition, % (test concentration not listed); 300,000 compounds, 0.17% hits; AID 1554, 2009; in the data active = inhibition above about 50%
PrPC surface inh: inhibitors of human cell surface prion protein PrPC, primary screen, cell-based, TR-FRET. Major prion protein (Homo sapiens), P04156. TR-FRET read-out. inhibition, % at 13.8 µM. 370,000 compounds, 0.43% hits; in the data active = inhibition above about 24%; also: 0% = median of the test wells and 100% = reference compound wells
RecA splice inh: Mtb RecA intein splicing inhibitors, primary screen, biochemical, fluorescence, HTS; 290,000 compounds, 0.75% hits; AID 2221, 2009; Protein RecA (Mycobacterium tuberculosis (strain ATCC 25618 / H37Rv)), P9WHJ3; cell-free RecA intein splicing; inhibition, % (test concentration not listed); in the data active = inhibition above about 30%;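 also: 0% = vehicle wells and 100% = reference inhibitor control wells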
Target sequence (P9WHJ3 whole entry, looked up, canonical isoform): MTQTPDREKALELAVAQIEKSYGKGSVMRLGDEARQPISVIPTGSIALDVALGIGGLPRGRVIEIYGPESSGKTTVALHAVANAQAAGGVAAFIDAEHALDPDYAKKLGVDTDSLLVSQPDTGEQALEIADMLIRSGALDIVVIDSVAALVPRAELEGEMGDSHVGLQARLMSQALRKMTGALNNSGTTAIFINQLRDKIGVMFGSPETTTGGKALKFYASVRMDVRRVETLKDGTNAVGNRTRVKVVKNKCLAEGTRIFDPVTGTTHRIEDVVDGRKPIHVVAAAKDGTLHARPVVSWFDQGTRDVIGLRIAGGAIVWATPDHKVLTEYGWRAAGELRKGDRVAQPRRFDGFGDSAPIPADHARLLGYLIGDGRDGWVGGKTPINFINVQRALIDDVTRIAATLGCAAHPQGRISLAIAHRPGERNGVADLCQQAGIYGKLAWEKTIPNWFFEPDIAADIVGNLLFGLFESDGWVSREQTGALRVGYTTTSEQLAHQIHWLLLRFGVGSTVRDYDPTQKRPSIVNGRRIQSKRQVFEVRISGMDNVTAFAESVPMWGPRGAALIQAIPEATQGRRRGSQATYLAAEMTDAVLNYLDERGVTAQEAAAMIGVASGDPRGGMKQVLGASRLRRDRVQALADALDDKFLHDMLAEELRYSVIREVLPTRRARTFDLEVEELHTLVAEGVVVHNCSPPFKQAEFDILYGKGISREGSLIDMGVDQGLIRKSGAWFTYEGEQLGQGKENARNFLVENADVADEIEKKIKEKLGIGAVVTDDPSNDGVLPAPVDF
Mtb FBA inh: Mtb FBA enzyme inhibitors, primary screen, biochemical, fluorescence, strain H37Rv; 360,000 compounds, 2.3% hits; purified M. tuberculosis FBA, fluorescence read-out; inhibition, % at 1 µM; AID 588726, 2011; Fructose-bisphosphate aldolase (Mycobacterium tuberculosis (strain ATCC 25618 / H37Rv)), …;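 also: 0% = vehicle and 100% = reference inhibitor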
Mtb FBA confirm: M. tuberculosis aldolase blockers, biochemical, fluorescence, strain H37Rv, confirmation. AID 651616, 2012. 5,600 compounds, 78% hits. shares compounds with Mtb FBA inh. purified M. tuberculosis FBA, fluorescence read-out. inhibition, % at 1 µM;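 also: 0% = vehicle wells and 100% = reference inhibitor wells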
GDH-TPI counter-2: GDH-TPI coupling enzyme inhibitors, artefact control for M. tuberculosis FBA inhibitor project, biochemical, fluorescence, high throughput. 5,600 compounds, 81% hits. inhibition, % at 1 µM. shares compounds with Mtb FBA inh. GDH-TPI coupled enzyme counterscreen. AID 652141, 2013; in the data active = inhibition above about 10%
GDH-TPI dose: GDH-TPI coupling enzyme inhibitors, dose response, artefact control for M. tuberculosis FBA inhibitor project, biochemical, fluorescence, IC50 | shares compounds with Mtb FBA inh | GDH-TPI coupled enzyme assay, artifact counterscreen | IC50, µM | 170 compounds, 79% hits; call rule not given here
* = called active by the depositor; i = inactive; . = no result shown; + = active, no number. Rule as the data show it, unless noted: active = inhibition above about 27%; inactive = the rest.

SMILES	GDH-TPI counter-1	BJeLR lethal	PrPC surface inh	RecA splice inh	Mtb FBA inh	Mtb FBA confirm	GDH-TPI counter-2	others
CCCCNc1nc2sc3c(c2c(=O)n1-c1cccc(Cl)c1)CCN(C)C3	20.6	-2.3	-2.7	-6.2	52.1*	189.9*	139.7*
O=C(Nc1cccc(Cl)c1)O[C@@H]1CC[C@@]23CCCN2C(=O)CCC[C@H]3C1	.	.	8.0	.	.	.	.
CCOC(=O)c1[nH]c2ccc(OC)cc2c1NC(C)=O	8.4	-12.6	-3.6	-0.1	34.2*	5.0	-2.5
CC(=O)N1CCN(C(=O)c2cc(-c3cccc4ccccc34)nc3ccccc23)CC1	5.6	9.6	-5.0	-0.2	5.5	.	.
COc1ccc2c(c1)CCC1(C)CC(=O)C=C21 (stereo unspecified)	36.9*	.	-5.4	.	39.1*	45.6*	44.8*
COC(=O)[C@]12CCCCC=C1N(Cc1ccc(OC)cc1)C(=O)[C@@H]2CC(=O)N1CCCCC1	.	.	-5.9	.	.	.	.
C=CCOC(=O)Nc1c(C(=O)OC)[nH]c2ccc(Cl)cc12	17.4	-3.8	-0.7	2.7	40.4*	0.1	-3.0
O=[N+]([O-])c1ccc(NCCCN2CCC(C(O)(c3ccccc3)c3ccccc3)CC2)cc1	.	.	-19.3	.	.	.	.
CCc1c(C)c2ccc(OCC(N)=O)cc2oc1=O	0.0	1.0	8.0	.	87.5*	17.8	6.0
Cc1csc2ncc(C(=O)NCc3ccc4c(c3)OCO4)c(=O)n12	.	-12.3	.	-4.6	.	.	.
COC(=O)[C@]12C[C@H](CC(=O)NCCCCc3ccccc3)C(=O)N(Cc3cccc4ccccc34)C1=C[C@H](COCc1ccccc1)O[C@@H]2C	.	.	-1.6	.	.	.	.
CCCCCCCCN1C(=O)[C@@H](CC(=O)NCC23CC4CC(CC(C4)C2)C3)C[C@@]2(C(=O)OC)C1=C[C@H](C(C)(C)C)O[C@@H]2C	.	.	-3.3	.	.	.	.
Cc1cc(C)n2nc(-c3ccsc3-n3c(C)ccc3C)cc2n1	3.9	9.0	5.1	-3.1	46.2*	61.2*	26.6*
CN(C(=O)C(C)(C)C)[C@H]1C[C@H]2c3[nH]c4ccccc4c3CCN2C(=O)[C@H]1CO	21.3	.	-5.8	.	79.2*	+	+
Cc1ccccc1-c1cnc(C(O)c2c(C)cccc2C)[nH]1 (stereo unspecified)	8.4	.	1.2	.	0.0	.	.
Cc1ccc(NCCc2ccc(C)nc2)cc1	6.3	2.0	0.9	-1.1	-1.2	.	.
CCOC(=O)c1cc(=O)n(Cc2ccccc2C)c2ccccc12	-3.7	-13.7	7.4	5.7	2.2	.	.
CCCC(=O)Nc1ccc2oc(-c3cncc(Br)c3)nc2c1	0.0	9.8	2.7	-3.5	40.3*	172.0*	132.3*
COc1cc2c(cc1NC(=O)Nc1ccccc1)oc1ccccc12	15.1	2.1	24.3	-0.3	-0.3	.	.
Cc1cc(OCc2nn[nH]n2)c2c3c(c(=O)oc2c1)CCCC3	10.1	-0.9	0.6	2.5	83.7*	58.7*	47.2*
COc1ccc(C2SCC(=O)N2c2ccc(F)cc2)cc1 (stereo unspecified)	4.6	-5.6	9.4	-9.9	0.4	.	.
COC(=O)c1ccc2nc(Nc3nc4ccc(F)cc4s3)sc2c1	8.0	-9.9	-1.8	-10.8	37.9*	130.8*	121.8*
COc1ccc2c(c1)c(C)cc[n+]2Cc1ccccc1	5.9	7.2	-13.0	1.0	40.9*	59.3*	57.1*
Cc1ccc(N=CC=C2OC(C)(C)C(C)(C)O2)c(C)c1	-8.1	-4.1	1.7	-11.9	4.8	.	.
O=C(Nc1ccc2oc(-c3cccc4ccccc34)nc2c1)c1ncn[nH]1	36.5*	3.6	2.2	-1.6	66.4*	35.9*	29.1*
SMILES	GDH-TPI counter-1	BJeLR lethal	PrPC surface inh	RecA splice inh	Mtb FBA inh	Mtb FBA confirm	GDH-TPI counter-2	others
COc1cc2c(cc1NC(=O)CSc1nnc(COc3ccccc3)n1Cc1ccco1)oc1ccccc12	.	.	-3.1	.	.	.	.
O=C(NCc1ccccc1F)C1CCC(CNS(=O)(=O)c2cccc3cccnc23)CC1 (stereo unspecified)	.	.	5.0	.	.	.	.
N#Cc1c(SCC(=O)Nc2ccc(C(F)(F)F)cc2)sc2c(O)cc(=O)[nH]c12	16.4	-9.7	-5.8	5.1	-0.6	.	.
COc1ccc2c(c1)c1ncn(CCc3ccccc3)c(=O)c1n2C	16.3	-1.6	-6.0	4.8	105.4*	106.2*	91.4*
CCCSc1nnc(NC(=O)c2sc3nc(-c4cccs4)ccc3c2N)s1	36.5*	2.8	10.1	-25.5	43.2*	153.4*	115.6*
NC(=O)c1cccc2cc3ccccc3cc12	4.2	4.5	-14.4	-22.9	36.6*	9.2	6.1
COc1cc(OC)cc(-c2c(-c3cccs3)c3cc(-c4ccc5[nH]ccc5c4)ccc3n2C)c1	19.3	.	-0.6	.	35.5*	96.8*	65.8*
COc1ccc(-c2nc3n(c2C)Cc2ccccc2-3)cc1	7.2	-11.5	-6.1	0.2	110.9*	101.1*	92.8*
NNc1nc2sc3c(c2c(=O)n1C1CCCCC1)CCN(Cc1ccccc1)C3	-7.7	-6.5	-3.6	-40.7	4.4	.	.
Cc1ccc(NCN2C(=O)C3C4C=CC(C4)C3C2=O)cc1 (stereo unspecified)	-4.2	-4.9	3.5	1.3	7.7	.	.
COC(=O)C1CCCN(C(=O)C2CCN(S(=O)(=O)c3cccc4cccnc34)CC2)C1 (stereo unspecified)	.	.	3.8	.	.	.	.
COc1ccc(N2C(=O)CSC2c2cccc(F)c2)cc1 (stereo unspecified)	-5.2	0.6	-0.3	1.2	39.1*	180.6*	154.3*
COc1ccc(OC)c2c(=O)cc(C(=O)O)[nH]c12	21.4	-5.7	-3.6	0.3	4.5	.	.
C(=C\c1ccc2nncn2c1)/c1ccccc1	12.8	.	-5.3	.	50.3*	11.3	-2.8
C[C@H](O)[C@@H]1C(=O)N2CCc3c([nH]c4ccccc34)[C@@H]2C[C@@H]1N(C)C(=O)c1ccco1	.	.	-10.2	.	67.2*	144.4*	132.4*
Cc1c(C)c2ccc(OCC(=O)N3CCC(C(=O)O)(c4ccccc4)CC3)c(C)c2oc1=O	9.0	-9.5	6.0	1.1	99.2*	102.5*	90.6*
COC(=O)c1sccc1NC(=S)Nc1cccc(F)c1	19.8	-0.8	3.4	0.1	-1.1	.	.
O=C(NNC(=O)c1ccc2ccccc2c1O)Nc1ccc(F)cc1	9.1	-10.4	-2.2	-2.8	36.8*	+	173.7*

Screening data as filed in PubChem.
